# Rows were chosen to be rich in hits. Some 7.4% of all compounds tested hit in one or more screens of this group.
# ELG1 genotox – inducers of genotoxicity in HEK293T ELG1-luciferase cells; HEK293T ELG1-luciferase reporter, luminescence, 16 h; Potency, µM (highest dose often 46 µM), actives largely listed as activators; actives 1.3% (n = 330,000); AID 504466; also: nearly all actives have a fitted effect of over 60% in size
#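 Luminescence read-out: rising ELG1-luciferase signal, reflecting elevated ELG1 protein under genetic stress, flags genotoxic compounds. Cells were treated for 16 hr at 37 °C before ONE-Glo detection.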
# SMN2 splice up – SMN2 splice variant enhancement. HEK293 SMN2-luciferase splicing reporter, luminescence, 30-36 h. Potency, µM (top dose mostly 46.1 µM), actives largely listed as activators. actives 2.8% (n = 210,000). AID 1458; also: nearly all actives have a fitted effect of over 55% in size
#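 HEK293 cells carry an SMN2 […]–luciferase reporter in which exon 7 inclusion puts luciferase in frame. Cells were plated 10-12 h before compound addition, then incubated 30-36 h at 37C. ONE-Glo luminescence was read; sodium butyrate at 4.5 mM final served as control.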
# NPC1 prom act – activators of NPC1 promoter | Huh7 NPC1 promoter luciferase reporter, 24 h | Potency, µM (highest dose often 9.22 µM), usual class: activators | actives 2.4% (n = 320,000) | AID 485313; also: nearly all actives have a fitted effect of over 60% in size
#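 NPC1 promoter–luciferase Huh7 cells; 24 h compound; luminescence.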
# Rab9 prom act – activators of Rab9 promoter; Potency, µM (top dose mostly 9.22 µM), actives largely listed as activators; AID 485297; Huh7 Rab9 promoter-luciferase reporter, luminescence, 24 h; actives 2.8% (n = 320,000); also: nearly all actives have a fitted effect of over 60% in size
#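 Promoter activation is measured as luciferase luminescence in Huh7 cells stably transfected with a Rab9 promoter–luciferase construct, following 24 h compound exposure at 37 °C and 10 min reagent incubation at ambient temperature.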
# FLuc counter – firefly luciferase modulation, counter-screen for miR-21 project. actives 6.9% (n = 360,000). Potency, µM (doses to about 57.5 µM), most hits filed as inhibitors. purified FLuc, Km substrates, luminescence inhibition. P08659; also: nearly all actives have a fitted effect of over 55% in size
# Target sequence (P08659 whole entry, looked up): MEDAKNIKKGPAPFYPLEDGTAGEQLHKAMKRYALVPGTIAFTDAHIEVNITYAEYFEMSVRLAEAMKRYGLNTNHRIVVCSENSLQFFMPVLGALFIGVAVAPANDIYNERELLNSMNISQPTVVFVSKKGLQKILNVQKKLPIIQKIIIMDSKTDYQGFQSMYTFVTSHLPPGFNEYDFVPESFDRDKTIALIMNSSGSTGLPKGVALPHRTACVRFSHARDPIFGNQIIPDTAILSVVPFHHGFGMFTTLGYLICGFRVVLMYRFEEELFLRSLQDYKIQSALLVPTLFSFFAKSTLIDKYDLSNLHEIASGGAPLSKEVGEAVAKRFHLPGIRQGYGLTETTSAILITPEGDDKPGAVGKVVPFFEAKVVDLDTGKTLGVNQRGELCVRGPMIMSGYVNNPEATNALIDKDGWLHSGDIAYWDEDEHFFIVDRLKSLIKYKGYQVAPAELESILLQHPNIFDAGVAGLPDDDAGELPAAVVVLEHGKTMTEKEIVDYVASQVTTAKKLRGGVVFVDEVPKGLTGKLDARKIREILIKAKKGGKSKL
#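 Purified P. pyralis luciferase, 10 nM final, with Km-level 10 uM D-luciferin and 10 uM ATP in 50 mM Tris acetate pH 7.5, 10 mM Mg acetate, 0.01% Tween-20, 0.05% BSA; 6-point qHTS titration about 60 µM downward; luminescence read.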
# Hits are given with their value; i = inactive; ? = inconclusive; nt = no result shown; [ ] = dose if it differs, or a comment. Calls follow the shape of the dose curve; as a rule, active = well fitted curve in the direction sought with a large enough effect; inconclusive = small, poorly fitted or top-dose-only effect, or another doubt; inactive = no such curve, though single readings can be large; an effect the other way counts as inactive or inconclusive.
SMILES,ELG1 genotox,SMN2 splice up,NPC1 prom act,Rab9 prom act,FLuc counter
O=C(O)c1ccc(-n2cccc2/C=C2/NC(=O)N(c3ccccc3)C2=O)cc1,i,nt,i,i,i
COC(=O)[C@@]1(Cc2ccc(OC)cc2)[C@H]2c3cc(C(=O)N(C)C)n(CCc4c[nH]c5ccc(O)cc45)c3C[C@H]2CN1C(=O)c1ccccc1,nt,i,nt,nt,nt
COc1ccc(C(=O)OCC(=O)NC2CC2)cc1[N+](=O)[O-],i,5.6µM,i,i,i
O=C(Cc1csc(NC(=O)Nc2cccc(Cl)c2)n1)NCc1cccnc1,i,nt,i,i,6.7µM
CC(=O)NC(Cc1c[nH]c2ccccc12)C(=O)OCC(=O)Nc1cc(C)on1 (stereo not given),i,i,i,i,i
CCOC(=O)C1CCCN(C(=O)c2ccc3oc(CCc4ccccc4)nc3c2)C1 (stereo not given),i,nt,?,i,13µM
Cc1ccc(C(=O)Oc2cc(C)n(C)c(=O)c2)cc1,i,i,i,i,15.1µM
CCOc1ccc(C(=O)/C=C/c2cn(CN3CCN(C)CC3)c3ccccc23)cc1,i,i,i,i,16.9µM
COCCCNC(=O)c1oc2c(c1C)-c1nn(Cc3cccc(Cl)c3)cc1CC2,nt,nt,nt,nt,i
CCc1ccc(OCC(=O)N2CCc3ccccc32)cc1,?,nt,3.5µM,2.2µM,2.7µM
Cc1ccc(NC(=O)CSc2ncccc2C(=O)Oc2cccc([N+](=O)[O-])c2)cc1Cl,23µM,11µM,4.5µM,?,?
COc1ccc(-c2c(C)nn3c(NC4CCCC4)cc(C)nc23)cc1OC,i,nt,i,i,i
O=C(Cn1ccn(-c2ccc(F)c(F)c2)c(=O)c1=O)Nc1ccccc1F,nt,nt,nt,nt,i
c1ccc2oc(SCc3nc4ccccc4s3)nc2c1,nt,?,nt,nt,4.8µM
Cc1cc(C(=O)OCc2nc3ccccc3s2)c(C)o1,nt,i,nt,nt,19µM
COc1ccc(NS(=O)(=O)c2ccc3c(c2)CCN3C(=O)CCC(=O)O)cc1Cl,nt,i,nt,nt,i
CCOC(=O)c1c(NC(=S)Nc2ccc(Cl)cc2)sc(C)c1C,i,i,i,i,i
COc1cccc(/C=C2\Oc3ccc(O)cc3C2=O)c1O,?,nt,?,?,3.4µM
O=C(Nc1cccc(-c2nc3ccccc3s2)c1)c1cccs1,i,?,i,i,13µM
CCn1nc(-c2ccccc2)c(-c2ccccc2)c(C(=O)OCCOC)c1=O,nt,i,nt,nt,i
Cc1ccc(Nc2nnc(SC(C)C(=O)Nc3c(C)n(C)n(-c4ccccc4)c3=O)s2)cc1 (stereo not given),i,i,i,i,11µM
N=C1SCC(=O)N1c1nc(-c2ccccc2)cs1,?,11.2µM,2.24µM,2µM,5.36µM
O=C(NCCc1ccccc1)c1ccc(Cn2c(SCc3cccc(F)c3)nc3cccnc32)cc1,nt,nt,i,i,i
Cc1ccc(CNC(=O)c2c(O)nc3ccccn3c2=O)cc1,nt,i,nt,nt,i
CC(=O)Oc1ccc(C(=O)Nc2cccc(C(=O)c3cccc(NC(=O)c4ccc(OC(C)=O)cc4)c3)c2)cc1,i,i,i,i,i
SMILES,ELG1 genotox,SMN2 splice up,NPC1 prom act,Rab9 prom act,FLuc counter
Cc1c(CCC(=O)N2CCC(C(=O)O)CC2)c(=O)oc2cc3oc4c(c3cc12)CCCC4,i,nt,i,i,11µM
Cc1nc2ccc(NC(=O)Cc3ccc(Br)cc3)cc2s1,i,nt,i,i,i
Cc1ccc2c(CC(=O)Nc3ccc(N4CCN(C)CC4)cc3C)coc2c1,i,i,?,i,8.5µM
CN1C(=O)c2ccccc2Sc2ccc(NC(=O)N3CCN(c4cccc(Cl)c4)CC3)cc21,nt,nt,nt,nt,i
C[C@H]1Cc2c(-c3ccccc3)nc3c(c2CO1)CN(C(=O)NCc1ccco1)CC3,nt,i[9.22 µM],nt,nt,nt
C=CCNC(=O)/C=C/c1c(F)cccc1Cl,i,i,i,?,?
CC(C)CCOc1ccc(Cn2c(=O)sc3ccccc32)cc1,nt,i,nt,nt,i
COc1cccc(CNC(=O)CCc2nnc3n(CC(C)C)c(=O)c4ccccc4n23)c1,nt,i,nt,nt,i
CC(C)(C)c1ccc(/C=N/Nc2cccc(C(=O)O)c2)cc1,0.15µM,0.1µM,0.5µM,1.1µM,0.17µM
Cc1cc(C)n2nc(C(=O)NCc3ccccc3)cc2n1,i,i,i,i,i
CCCN1Cc2cccc(C(=O)Nc3ccccc3F)c2C1=O,nt,i,nt,nt,i
Brc1ccccc1OCCCn1cnc2ccccc21,5.8µM,?,3.16µM,3.98µM,2.39µM
Nc1ccc(-c2nc3ccc(-c4nc5ccc(N)cc5[nH]4)cc3[nH]2)cc1,nt,?,i,i,nt
CCOc1cc(CNCCSc2nnnn2-c2ccccc2)cc(Cl)c1OC,nt,nt,nt,nt,i
CCOc1ccc(-c2cc(N3C(=O)Nc4ccccc4N3O)n[nH]2)cc1,i,i,i,i,6.7µM
O=C(OCC(=O)N1CCCCCC1)c1ccc[nH]c1=O,i,nt,nt,nt,nt
CCN1C(=O)CC(N2CCN(c3ccc(C(=O)c4ccccc4)cc3)CC2)C1=O (stereo not given),nt,i,nt,nt,19µM
CSc1ccc(CNC(=O)c2ccc(NC(=O)c3nsc4ccccc34)cc2)cc1,nt,nt,nt,nt,6.01µM
CCCCOc1ccc(C(=O)NCCc2cccs2)cc1,?,12.6µM,3.98µM,1.78µM,7.57µM
O=C(Nc1ccccc1)N1CCN(CCc2ccccc2)CC1,i,i,i,i,i
COC(=O)c1nc2n(n1)C(c1cc(OC)ccc1OC)C(C(=O)Nc1ccc(C)cc1C)=C(C)N2 (stereo not given),nt,i,nt,nt,i
COc1ccc(NC(=O)COc2ccc(/C=N/O)cc2OC)cc1,?,nt,?,?,21µM
CCn1ncc(C(=O)Nc2cccc(Cl)c2)c1C,?,13µM,i,?,9.5µM
O=C(COC(=O)c1ccccc1Cc1ccccc1)Nc1ccc(SC(F)F)cc1,?,nt,?,2.82µM,6.01µM
Cc1ccc2c(CC(=O)Nc3sccc3C(N)=O)coc2c1,?,?,2µM,2.8µM,11µM
SMILES,ELG1 genotox,SMN2 splice up,NPC1 prom act,Rab9 prom act,FLuc counter
CC(=O)N1CCc2c(sc(NC(=O)c3ccc([N+](=O)[O-])o3)c2C#N)C1,?,11µM,?,4µM,?
O=C(Nc1ccc(CN2CCS(=O)(=O)CC2)cc1)c1ccc(C(F)(F)F)cc1,i,nt,i,i,16.9µM
Cc1ccc(C(=O)NCC(=O)Nc2ccc3c(c2)OCCO3)cc1,i,nt,i,i,i
CCNC(=O)NC(=O)COC(=O)CCCSc1nc2ccccc2s1,i,i,i,i,19µM
O=C(c1coc2ccc(O)cc12)C1CC1,i,i,i,i,i
CCOc1cc(CNC(=O)c2ccc3nc(CCc4ccccc4)oc3c2)ccc1OC,nt,nt,nt,nt,i
O=C1OC(/C=C/c2ccc(Cl)cc2)=NC/1=C/c1ccco1,i,i,i,i,i
CSc1ncccc1C(=O)OCC(=O)c1cccs1,i,i,i,i,19µM
Nc1c(C(=O)Nc2ccc3c(c2)OCCO3)nnn1Cc1ccc(Cl)cc1,?,nt,2.24µM,0.891µM,?
COc1ccc(NC(=O)Cn2c(=O)n(CCC(=O)NCc3ccccc3OC)c(=O)c3ccccc32)cc1Cl,nt,i,nt,nt,i
CCCC(=O)Nc1nnc(C2CCCO2)s1 (stereo not given),i,nt,i,i,i
COC(=O)N[C@@H](/C=C/c1ccccc1)C[N+](=O)[O-],nt,i,nt,nt,nt
Cc1ccc(S(=O)(=O)Oc2ccccc2/C=N/Nc2ccc(C(=O)O)cc2)cc1,i,nt,i,i,19µM
CCN(CC)S(=O)(=O)c1ccc(C(=O)Nc2cc(C)cc(C)c2)cc1,i,i,i,i,i

# Source: PubChem BioAssay
